Measurements: PubChem BioAssay (EPA / NIEHS)
Activity calls are given as the source filed them. Rule for the calls: active = hit-call score of the fitted dose curve at least 0.9, where 1 is the maximum; inactive = score below 0.9.

What was measured:
Conditions in all cases: mRNA level, 48 h; actives raise or lower the signal
[1] = read-out: Ezrin (EZR), EZR (gene 7430); assay: LTEA_HepaRG_EZR: Life Technologies and Expression Analysis (LTEA) Assay for Ezrin (EZR) using HepaRG (AID 2283491)
How it was run: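 Read-out is EZR transcript level by qRT-PCR, normalized to three housekeeping genes and fitted bidirectionally against the DMSO control. Human HepaRG cells received test chemicals for 48 h at eight half-log concentrations up to 100 uM in 0.5% DMSO.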

[2] = read-out: Fatty Acid-Binding Protein 1 (FABP1), FABP1 (gene 2168); assay: LTEA_HepaRG_FABP1: Life Technologies and Expression Analysis (LTEA) Assay for Fatty Acid-Binding Protein 1 (FABP1) using HepaRG (AID 2283494)
How it was run: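 qRT-PCR readout of FABP1 transcript (normalized to three housekeeping genes) after 48 h chemical exposure of HepaRG cells; eight concentrations, half-log steps, max 100 uM, 0.5% DMSO vehicle; gain or loss fitted relative to DMSO baseline.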

[3] = read-out: Glutathione S-Transferase (GSTA2), GSTA2 (gene 2939); assay: LTEA_HepaRG_GSTA2: Life Technologies and Expression Analysis (LTEA) Assay for Glutathione S-Transferase (GSTA2) using HepaRG (AID 2283497)
How it was run: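 qRT-PCR readout of GSTA2 transcript, normalized to three housekeeping genes, fitted bidirectionally against 0.5% DMSO baseline. Differentiated HepaRG cells received compound for 48 h at 8 concentrations (top 100 uM, half-log steps).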

[4] = read-out: Glutamate-cysteine ligase catalytic (GCLC), GCLC (gene 2729); assay: LTEA_HepaRG_GCLC: Life Technologies and Expression Analysis (LTEA) Assay for Glutamate-cysteine ligase catalytic (GCLC) using HepaRG (AID 2283498)
How it was run: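 HepaRG, 48 h exposure, 8-pt half-log series from 100 uM, 0.5% DMSO vehicle; TaqMan qRT-PCR for GCLC mRNA, housekeeping-normalized; bidirectional curve fit vs DMSO baseline.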

[5] = read-out: growth arrest and DNA damage 45 (GADD45G), GADD45G (gene 10912); assay: LTEA_HepaRG_GADD45G: Life Technologies and Expression Analysis (LTEA) Assay for growth arrest and DNA damage 45 (GADD45G) using HepaRG (AID 2283499)
How it was run: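 Differentiated human HepaRG cells in serum-free induction medium were exposed for 48 h to 8 half-log concentrations up to 100 uM in 0.5% DMSO, in duplicate. GADD45G mRNA was measured by TaqMan qRT-PCR, normalised to ACTB, GAPDH and POLR2A, and fitted bidirectionally against DMSO.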

[6] = read-out: Glutamate-cysteine ligase regulatory (GCLM), GCLM (gene 2730); assay: LTEA_HepaRG_GCLM: Life Technologies and Expression Analysis (LTEA) Assay for Glutamate-cysteine ligase regulatory (GCLM) using HepaRG (AID 2283500)
How it was run: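 HepaRG, 48 h dosing, 100 uM top, half-log x8, 0.5% DMSO vehicle. Readout: GCLM mRNA by TaqMan qRT-PCR, housekeeping-normalized (ACTB/GAPDH/POLR2A). Curves fit bidirectionally vs DMSO baseline.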

[7] = read-out: Glutathione S-transferase M3 (GSTM3), GSTM3 (gene 2947); assay: LTEA_HepaRG_GSTM3: Life Technologies and Expression Analysis (LTEA) Assay for Glutathione S-transferase M3 (GSTM3) using HepaRG (AID 2283501)
How it was run: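 Differentiated HepaRG cells in serum-free induction medium were exposed in duplicate for 48 h to 8 half-log concentrations up to 100 uM in 0.5% DMSO. GSTM3 mRNA was measured by TaqMan qRT-PCR, normalized to ACTB/GAPDH/POLR2A, and fitted bidirectionally versus DMSO.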

[8] = read-out: Heat shock 70 kDa protein 1 (HSPA1A), gene 3303; assay: LTEA_HepaRG_HSPA1A: Life Technologies and Expression Analysis (LTEA) Assay for Heat shock 70 kDa protein 1 (HSPA1A) using HepaRG (AID 2283502)
How it was run: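 HepaRG, 48 h exposure, 8-pt half-log CRC from 100 uM in 0.5% DMSO, duplicates. Readout: TaqMan qRT-PCR of HSPA1A mRNA, housekeeping-normalized (ACTB/GAPDH/POLR2A). Bidirectional fit vs 0.5% DMSO baseline.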

[9] = read-out: Hypoxia-inducible factor 1-alpha (Homo sapiens) (UniProt Q16665); assay: LTEA_HepaRG_HIF1A: Life Technologies and Expression Analysis (LTEA) Assay for Hypoxia-inducible factor 1 (HIF1A) Trancription factor using HepaRG (AID 2283503)
How it was run: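 Gain- or loss-of-signal HIF1A mRNA changes are fitted against a DMSO baseline. HepaRG cultures receive eight concentrations, highest 100 uM, for 48 h in serum-free induction medium with 0.5% DMSO.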

[10] = read-out: 3-Hydroxy-3-Methylglutaryl-CoA Synthase 2 (HMGCS2), HMGCS2 (gene 3158); assay: LTEA_HepaRG_HMGCS2: Life Technologies and Expression Analysis (LTEA) Assay for 3-Hydroxy-3-Methylglutaryl-CoA Synthase 2 (HMGCS2) using HepaRG (AID 2283504)
How it was run: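 Differentiated human HepaRG cells were exposed in duplicate for 48 h in serum-free induction medium to eight concentrations (top 100 uM, half-log steps, 0.5% DMSO). HMGCS2 mRNA was quantified by TaqMan qRT-PCR, normalised to ACTB, GAPDH and POLR2A, then fitted bidirectionally against DMSO.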

HGF (gene 3082) = assay: LTEA_HepaRG_HGF: Life Technologies and Expression Analysis (LTEA) Assay for Hepatocyte Growth Facto (HGF) using HepaRG (AID 2283505)
How it was run: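 Differentiated human HepaRG cells in serum-free induction medium were exposed in duplicate for 48 h to eight concentrations (top 100 uM, half-log steps, 0.5% DMSO). HGF mRNA was quantified by qRT-PCR, normalized to ACTB, GAPDH and POLR2A.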

[11] = read-out: Insulin Like Growth Factor 1 (IGF1), IGF1 (gene 3479); assay: LTEA_HepaRG_IGF1: Life Technologies and Expression Analysis (LTEA) Assay for Insulin Like Growth Factor 1 (IGF1) using HepaRG (AID 2283506)
How it was run: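 qRT-PCR readout of IGF1 mRNA, normalized to three housekeeping genes, after 48 h chemical exposure of HepaRG cells. Concentrations: 8-point half-log series, top 100 uM, 0.5% DMSO vehicle. Gain or loss fitted against DMSO baseline.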

[12] = read-out: Intercellular Adhesion Molecule 1 (ICAM1), ICAM1 (gene 3383); assay: LTEA_HepaRG_ICAM1: Life Technologies and Expression Analysis (LTEA) Assay for Intercellular Adhesion Molecule 1 (ICAM1) using HepaRG (AID 2283507)
How it was run: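 Differentiated HepaRG cells in serum-free induction medium were exposed in duplicate for 48 h to eight half-log concentrations up to 100 uM in 0.5% DMSO. Transcript levels were measured by qRT-PCR normalized to ACTB, GAPDH and POLR2A; bidirectional fits relative to DMSO.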

[13] = read-out: Insulin-like growth factor-binding protein 1 (IGFBP1), IGFBP1 (gene 3484); assay: LTEA_HepaRG_IGFBP1: Life Technologies and Expression Analysis (LTEA) Assay for Insulin-like growth factor-binding protein 1 (IGFBP1) using HepaRG (AID 2283508)
How it was run: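 Differentiated human HepaRG cells in serum-free induction medium were exposed in duplicate for 48 h to eight concentrations, top 100 uM with half-log dilutions, in 0.5% DMSO. Transcript levels came from qRT-PCR normalised to ACTB, GAPDH and POLR2A, fitted bidirectionally against DMSO.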

[14] = read-out: Interleukin 6 (IL6), IL6 (gene 3569); assay: LTEA_HepaRG_IL6: Life Technologies and Expression Analysis (LTEA) Assay for Interleukin 6 (IL6) using HepaRG (AID 2283509)
How it was run: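 qRT-PCR read-out of IL6 transcript, normalized to three housekeeping genes, after 48 h chemical exposure of HepaRG cells; 8-point half-log series, top 100 uM, 0.5% DMSO vehicle. Bidirectional curve fitting against DMSO baseline.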

[15] = read-out: Interleukin 6 Receptor (IL6R), IL6R (gene 3570); assay: LTEA_HepaRG_IL6R: Life Technologies and Expression Analysis (LTEA) Assay for Interleukin 6 Receptor (IL6R) using HepaRG (AID 2283510)
How it was run: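 HepaRG, 48 h exposure, 8-pt half-log series, top 100 uM, 0.5% DMSO vehicle, duplicates. Read-out: TaqMan qRT-PCR of IL6R transcript, housekeeping-gene normalized. Gain or loss fitted relative to DMSO baseline.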

CYP3A5 (gene 1577) = assay: LTEA_HepaRG_CYP3A5: Life Technologies and Expression Analysis (LTEA) Assay for CYP3A5 using HepaRG (AID 2283493)
How it was run: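 qRT-PCR read-out: CYP3A5 transcript in HepaRG lysates, housekeeping-normalized (ACTB/GAPDH/POLR2A), fitted bidirectionally against 0.5% DMSO baseline. Exposure 48 h, eight half-log concentrations up to 100 uM, duplicates.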

[16] = read-out: Cytochrome P450 4A22 (Homo sapiens) (UniProt Q5TCH4); assay: LTEA_HepaRG_CYP4A22: Life Technologies and Expression Analysis (LTEA) Assay for Cytochrome P450 4A22 (CYP4A22) using HepaRG (AID 2283495)
How it was run: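 qRT-PCR of CYP4A22 mRNA (Fluidigm TaqMan, normalized to three housekeeping genes) after 48 h chemical exposure of HepaRG cells; 8-point half-log series, top 100 uM, 0.5% DMSO vehicle. Bidirectional curve fitting vs DMSO baseline.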

[17] = read-out: Cytochrome P450 7A1 (Homo sapiens) (UniProt P22680); assay: LTEA_HepaRG_CYP7A1: Life Technologies and Expression Analysis (LTEA) Assay for Cytochrome P450 7A1 (CYP7A1) using HepaRG (AID 2283496)
How it was run: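 Using 0.5% DMSO as vehicle and baseline, chemicals were tested in duplicate over an 8-point range from 100 uM on HepaRG cells for 48 h; qRT-PCR signals were normalised to ACTB, GAPDH and POLR2A.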

[18] = read-out: Cytochrome P450 3A7 (Homo sapiens) (UniProt P24462); assay: LTEA_HepaRG_CYP3A7: Life Technologies and Expression Analysis (LTEA) Assay for CYP3A7 using HepaRG (AID 2283492)
How it was run: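 HepaRG cells plated 48 h, then dosed in serum-free induction medium for 48 h at 8 concentrations (top 100 uM, half-log steps, 0.5% DMSO). CYP3A7 mRNA by qRT-PCR, normalised to ACTB/GAPDH/POLR2A; bidirectional fit versus DMSO.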

Measured: AC50

Hypoxia-inducible factor 1-alpha (Homo sapiens), sequence (Q16665 whole entry, looked up): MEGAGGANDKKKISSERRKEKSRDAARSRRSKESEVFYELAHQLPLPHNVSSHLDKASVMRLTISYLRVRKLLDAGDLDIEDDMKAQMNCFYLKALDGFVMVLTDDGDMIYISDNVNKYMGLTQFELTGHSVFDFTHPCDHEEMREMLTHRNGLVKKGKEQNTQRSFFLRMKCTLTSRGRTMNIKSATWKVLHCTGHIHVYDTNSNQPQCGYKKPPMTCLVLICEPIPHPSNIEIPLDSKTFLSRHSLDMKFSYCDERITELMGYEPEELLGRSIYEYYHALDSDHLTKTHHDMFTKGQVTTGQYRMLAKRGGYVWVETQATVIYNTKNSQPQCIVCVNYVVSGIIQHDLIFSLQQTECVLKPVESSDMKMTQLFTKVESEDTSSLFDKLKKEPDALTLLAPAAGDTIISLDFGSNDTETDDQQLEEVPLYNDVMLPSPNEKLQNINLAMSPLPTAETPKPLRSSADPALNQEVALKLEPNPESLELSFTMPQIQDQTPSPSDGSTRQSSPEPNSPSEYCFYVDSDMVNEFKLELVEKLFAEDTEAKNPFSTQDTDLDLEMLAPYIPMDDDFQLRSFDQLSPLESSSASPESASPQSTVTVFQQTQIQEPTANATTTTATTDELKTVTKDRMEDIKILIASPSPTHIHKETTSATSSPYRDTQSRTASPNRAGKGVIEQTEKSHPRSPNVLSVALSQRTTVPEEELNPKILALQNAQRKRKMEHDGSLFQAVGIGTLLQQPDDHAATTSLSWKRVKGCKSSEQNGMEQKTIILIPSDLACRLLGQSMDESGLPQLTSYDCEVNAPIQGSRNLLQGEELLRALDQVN
Cytochrome P450 3A7 (Homo sapiens), sequence (P24462 whole entry, looked up): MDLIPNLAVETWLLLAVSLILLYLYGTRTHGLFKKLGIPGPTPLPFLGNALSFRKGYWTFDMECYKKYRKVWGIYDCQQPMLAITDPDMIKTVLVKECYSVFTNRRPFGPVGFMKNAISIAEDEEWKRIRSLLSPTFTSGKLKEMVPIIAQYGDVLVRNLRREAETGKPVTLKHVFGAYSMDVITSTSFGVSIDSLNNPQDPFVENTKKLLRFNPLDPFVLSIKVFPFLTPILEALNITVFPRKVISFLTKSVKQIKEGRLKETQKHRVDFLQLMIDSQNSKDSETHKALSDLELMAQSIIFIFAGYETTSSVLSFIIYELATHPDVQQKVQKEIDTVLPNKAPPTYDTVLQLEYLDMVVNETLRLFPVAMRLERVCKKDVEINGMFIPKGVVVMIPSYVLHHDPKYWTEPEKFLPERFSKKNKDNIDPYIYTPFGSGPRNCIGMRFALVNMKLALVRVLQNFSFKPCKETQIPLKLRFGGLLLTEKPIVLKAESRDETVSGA

C[C@]12CC[C@@H]3c4ccc(O)cc4CC[C@H]3[C@@H]1CCC2=O
inactive: [1] | [3] | [4] | [5] | [6] | [7] | [9] | HGF (gene 3082) | [12] | [13] | [14] | [15]
active: [2] 30.8 µM | [8] 33.2 µM | [10] 72.7 µM | [11] 50 µM

COc1cc(C(=O)NC2CCN(C)CC2)ccc1Nc1ncc2c(n1)N(C1CCCC1)CC(F)(F)C(=O)N2C
active: [1] 28.7 µM | [2] 6.44 µM | [16] 3.23 µM | [17] 8.23 µM | [3] 12 µM | [4] 21.3 µM | [5] 85.6 µM | [7] 3.73 µM | [8] 31.7 µM | [10] 10.5 µM | [11] 3.45 µM | [12] 83.7 µM | [13] 23.3 µM | [14] 25.2 µM
inactive: CYP3A5 (gene 1577) | [6] | [9] | HGF (gene 3082)

COc1ccc2cc(S(=O)(=O)N[C@H](CC(=O)N[C@H](Cc3ccc(CN4[C@H](C)CCC[C@@H]4C)cc3)C(=O)N(C)C(C)C)c3ccc4c(c3)OCO4)ccc2c1
active: [18] 25.2 µM | CYP3A5 (gene 1577) 22.1 µM | [2] 12.1 µM | [16] 2.63 µM | [3] 81.6 µM | [4] 56.4 µM | [7] 22.5 µM | [8] 82.6 µM | [9] 75.5 µM | HGF (gene 3082) 19.9 µM | [11] 21.2 µM | [12] 12 µM | [13] 13 µM | [14] 30.9 µM | [15] 82.5 µM
inactive: [1] | [17] | [5] | [10]
